# Measurements as given in PubChem BioAssay (Tox21).
# Records with an inconclusive call do not appear. Activity calls are given as the source filed them. Calls come from the whole dose curve.
# Biological target: Acetylcholinesterase (Homo sapiens) (UniProt P22303)
# Assay: Acetylcholinesterase (AChE) small molecule antagonists: colormetric cell-based qHTS assay (AID 1347395); note: nearly all actives have a fitted effect of over 30% in size
# Details: SH-SY5Y cells AChE activity, colorimetric (Ellman); series mostly up to 115 µM; activity, negative = inhibition: at the top concentration
# Procedure, shortened: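 Cells (SH-SY5Y, 2,000 per well) are seeded and left overnight at 37 C. Compound is added for 30 min, then DTNB and acetylthiocholine for a further 90 min at 37 C before absorbance-based thiocholine detection.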
# % is set by controls: 0 for no effect and ±100 for the full control effect.
# Chain of Acetylcholinesterase (Homo sapiens) (P22303 whole entry, looked up): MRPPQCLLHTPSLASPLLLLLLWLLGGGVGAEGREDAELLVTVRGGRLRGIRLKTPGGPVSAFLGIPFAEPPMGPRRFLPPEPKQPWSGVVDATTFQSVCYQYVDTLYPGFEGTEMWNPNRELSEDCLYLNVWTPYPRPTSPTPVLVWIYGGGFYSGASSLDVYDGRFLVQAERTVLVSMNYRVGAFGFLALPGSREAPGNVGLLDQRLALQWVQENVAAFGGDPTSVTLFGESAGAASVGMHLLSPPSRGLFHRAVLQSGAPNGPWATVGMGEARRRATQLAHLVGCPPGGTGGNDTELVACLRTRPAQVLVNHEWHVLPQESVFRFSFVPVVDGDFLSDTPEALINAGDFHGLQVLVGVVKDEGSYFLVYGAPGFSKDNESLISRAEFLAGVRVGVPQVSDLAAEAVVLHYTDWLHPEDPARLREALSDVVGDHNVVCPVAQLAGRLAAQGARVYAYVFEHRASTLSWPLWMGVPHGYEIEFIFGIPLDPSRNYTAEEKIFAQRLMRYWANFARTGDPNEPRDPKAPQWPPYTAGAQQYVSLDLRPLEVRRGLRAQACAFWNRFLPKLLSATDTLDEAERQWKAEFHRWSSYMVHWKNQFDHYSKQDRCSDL
SMILES,"activity, negative = inhibition",Potency
Cc1cccc(C(=O)O)c1O,-3.03% [at 52.9 µM] (inactive),–
CCOCCOCCOCC,2% (inactive),–
CC(C)=CC(=O)C=C(C)C,-0.36% (inactive),–
CNCCCC12CCC(c3ccccc31)c1ccccc12,–,inactive
CC(=O)O[Si](C)(OC(C)=O)OC(C)=O,3.38% (inactive),–
CC/C=C\CCOC(=O)c1ccccc1O,1.47% (inactive),–
CC(C)(Oc1ccc(Cl)cc1)C(=O)O,–,inactive
CCOC(=O)CC(=O)OCC,–,inactive
CC1=CC(C)C(C=O)C(C)C1 (stereo not given),0.372% (inactive),–
Cc1ccccc1C(=O)Nc1ccc(C(=O)N2CCCC(N(C)C)c3ccccc32)cc1 (stereo not given),-2% [at 52.9 µM] (inactive),–
C1=Cc2ccccc2C1,-4.9% (inactive),–
CCOC(=O)C1=NOC(c2ccccc2)(c2ccccc2)C1,-1.37% (inactive),–
CCCCCCc1ccc(-c2ccc(C#N)cc2)cc1,-0.287% (inactive),–
CC/C=C\C/C=C\C/C=C\CCCCCCCC(=O)OCC,-0.405% (inactive),–
O=C(O)c1ccccc1Cl,7.74% (inactive),–
Cc1ccc(C(C)C)cc2c(C)ccc1-2,1.18% [at 52.9 µM] (inactive),–
C=C(C)C(=O)OCCO,5.54% (inactive),–
O=c1[nH][nH]c2ccccc12,-1.81% (inactive),–
CC1CCC(C(C)CS)CC1S (stereo not given),2.86% (inactive),–
O=C1c2ccccc2C(=O)N1CCl,-0.409% (inactive),–

SMILES,"activity, negative = inhibition",Potency
Oc1ccccc1O,–,inactive
CCN1CN(CC)CN(CC)C1,0.526% (inactive),–
CC1=NN(c2ccc(S(=O)(=O)O)cc2)C(=O)C1,2.28% (inactive),–
CC/C=C(\C(=O)N[C@@H]1C(=O)N2C(C(=O)OCOC(=O)C(C)(C)C)=C(COC(N)=O)CS[C@H]12)c1csc(N)n1,–,inactive
CCOc1ccc(OCC)c(Cl)c1,-1.7% (inactive),–
CCCCCCCCCCO[C@@H]1O[C@H](CO)[C@@H](O)[C@H](O)[C@H]1O,-0.526% (inactive),–
CCN(CC)CCSC(=O)C(c1ccccc1)c1ccccc1,-1.43% [at 52.9 µM] (inactive),–
O=[N+]([O-])c1cc[n+]([O-])cc1,-1.68% (inactive),–
O=C(O)C(=O)O,–,inactive
CC(C#N)(CCC(=O)O)N=NC(C)(C#N)CCC(=O)O (stereo not given),-2.02% (inactive),–
O=C(O)CCCCCCCCC(=O)O,–,inactive
CCN(CC)CC1CCCCN1CC(=O)N1c2ccccc2C(=O)Nc2cccnc21 (stereo not given),-1.49% [at 52.9 µM] (inactive),–
CCc1occc(=O)c1O,0.136% (inactive),–
O=[N+]([O-])c1ccc(O)cc1,–,inactive
CCc1ncc(C)[nH]1,-4.05% (inactive),–
Oc1cc2ccccc2cc1O,1.14% (inactive),–
O=C(O)c1cc(O)c(O)c(O)c1,–,inactive
CCOC(=O)/C=C\C(=O)OCC,–,inactive
C=C(C)c1cccc(C(C)(C)N=C=O)c1,-1.39% (inactive),–
CCCCCCCCNC,0.101% (inactive),–
